Test results published in PubChem BioAssay AID922 (National Center for Advancing Translational Sciences (NCATS), 2007).
Records with an inconclusive call do not appear. Activity calls are given as the source filed them. Calls follow the shape of the dose curve; as a rule, active = well fitted inhibition curve with a large enough effect in the signal ratio, with a control signal flat; inconclusive = small, poorly fitted or top-dose-only effect, or effect the other way; inactive = flat fitted curve, though single readings scatter; the % refers to the signal ratio.

Assay: Confirmation Concentration-Response Assay for Identification of Small Molecule Antagonists of Stat Signaling Pathway
Conditions: SIE-bla cells, IL-6 stimulated, beta-lactamase ratio, 5 h; series mostly up to 38.3 µM
Excerpt: NIH Molecular Libraries Screening Centers Network [MLSCN] NIH Chemical Genomics Center [NCGC] MLSCN Grant: None NCGC Assay Overview: This assay is a retest of actives identified from the Stat signaling pathway assay (PubChem AID 446). The Stat assay is cell-based and measures Interleukin 6 (IL-6) mediated modulation of a beta-lactamase reporter gene controlled by a STAT inducible element (SIE-bla cells, Invitrogen). IL-6 is a cytokine that signals via the JAK/STAT pathway and is implicated in cancer and inflammation. SIE-bla cells are induced by IL-6 at 40 pM EC50 and inhibited by the pan JAK inhibitor, 2-(1,1-Dimethylethyl)-9-fluoro-3,6-dihydro-7H-benz[h]-imidaz[4,5-f]isoquinolin-7-one, at approximately 10 nM IC50. Plated cells were incubated overnight and on the following day, stimulated with 40 pM IL-6 for 5 hrs. The assay was stimulated with an EC50 of IL-6 to retest inhibitors of STAT signaling.
NCGC Assay Protocol Summary: Cells were trypsinized, washed in assay medium (AM, OPTI MEM with 0.5% fetal bovine serum, 0.1 mM nonessential amino acids, 1 mM sodium pyruvate, 10mM HEPES pH 7.3, 100U/ml penicillin, and 100 ug/ml streptomycin) and suspended at […] in AM. Approximately 2500 cells in 5 uL/well was dispensed into 1536-well plates and the cells were incubated overnight at 37 C. 23 nL of compound were delivered by a pin tool and 1 uL of IL-6 (40 pM final concentration in AM) was added. After plates were incubated at 37 C for 5 hrs, 1uL of detector mix (LiveBLAzerTM, Invitrogen) was added, the plates incubated at room temperature for 2.5 hrs, and fluorescence intensity at 460 and 530 nm emissions was measured at 405 nm excitation by an Envision (Perkin Elmer).

Structure (SMILES)	Potency
C=C1C(=O)O[C@@H]2[C@H]3O[C@]3(C)CCC=C(C)CC[C@@H]12	7.94 µM (active)
COc1cccc2c1[C@H](CO)N1[C@H](C#N)[C@@H]3C[C@H](C(=O)O)[C@@H]([C@@H]1C2)N3C	10 µM (active)
ClC(=Nc1cccc2ccccc12)N(c1ccccc1)c1ccccc1	inactive
CCOC(=O)c1[nH]c2cc3c(cc2c1NC(=O)CN1CCc2ccccc2C1)OCO3	15.8 µM (active)
O=C(Nc1ccc(N2CCN(C(=O)c3ccccc3)CC2)c(Cl)c1)c1ccc(Br)o1	10 µM (active)
CC1CCN(CC[S-])CC1.O.O.[Cl][Pt]	25.1 µM (active)
CSc1ncnc2c1ncn2CC(=O)[C@H]1CC[C@H]2[C@H]3CCC4=CC(=O)CC[C@@]4(C)[C@@H]3CC[C@@]12C	2.51 µM (active)
NS(=O)(=O)c1ccc(N=Nc2cc3ccccc3c(C(=O)O)c2O)cc1	6.31 µM (active)
CCC(=O)Nc1nc(C)c(Oc2ccccc2)c(=O)[nH]1	inactive
O=C1Nc2ccc(I)cc2/C1=C/c1cc(Br)c(O)c(Br)c1	12.6 µM (active)
O=C(O)c1c(Br)c(Br)c(Br)c(Br)c1C1c2ccc(O)cc2Oc2cc(O)ccc21	7.94 µM (active)
CCN(CC)CCNC(=O)c1cc(S(C)(=O)=O)ccc1OC	inactive
O=C(O)CCc1c2ccc(=O)c(O)c-2oc2c(O)c(O)ccc12	10 µM (active)
OC[C@@H]1CCC[C@H](n2cnc3c(=S)nc[nH]c32)O1	inactive
O=C1C(SCCO)=C(SCCO)C(=O)c2ccccc21	6.31 µM (active)
COc1cc(/C=C\C(=O)N2CCCCC2=O)cc(OC)c1OC	12.6 µM (active)
CN(C)S(=O)(=O)c1ccc2c(c1)/C(=C/c1cc3c([nH]1)CCCC3)C(=O)N2	2.51 µM (active)
NCCSc1nc2ccccc2s1	7.94 µM (active)
OCc1ccncc1.OCc1ccncc1.[Cl][Pt]([Cl])([Cl])[Cl]	10 µM (active)
C=C1C(=O)O[C@@H]2[C@@H]1CC/C(C)=C\CC[C@@]1(C)O[C@H]21	25.1 µM (active)
Cn1c(NCc2ccccc2)nc2c1c(=O)n(Cc1ccc(Br)cc1)c(=O)n2C	15.8 µM (active)
CCCCSc1nc(N)c(C#N)c(-c2cccs2)c1C#N	15.8 µM (active)
COc1ccc(C[C@@H]2C(=O)N[C@H](C)C(=O)N(C)[C@@H]3Cc4ccc(cc4)Oc4cc(ccc4O)C[C@H](C(=O)N[C@@H](C)C(=O)N[C@H](C)C(=O)N2C)N(C)C3=O)cc1	0.199 µM (active)
